Measurements as given in PubChem BioAssay (Tox21).
Records with an inconclusive call do not appear. A call without a number means that no potency is given here. Activity calls are given as the source filed them. Calls follow the shape of the dose curve; as a rule, active = well fitted inhibition curve with a large enough effect in the signal ratio in the repeat runs (not every such curve was filed as active); inconclusive = weak or mixed curves, or effect the other way; inactive = no such curve, though single readings can be large or run the other way; the % refers to the signal ratio.

molecular target: Glucocorticoid receptor (Homo sapiens) (UniProt P04150); experiment: qHTS assay to identify small molecule antagonists of the glucocorticoid receptor (GR) signaling pathway (AID 720692); settings: GR-bla HeLa, beta-lactamase FRET ratio, dexamethasone-stimulated, 18 h; series mostly up to 58.5 µM
Sequence (P04150 whole entry, looked up): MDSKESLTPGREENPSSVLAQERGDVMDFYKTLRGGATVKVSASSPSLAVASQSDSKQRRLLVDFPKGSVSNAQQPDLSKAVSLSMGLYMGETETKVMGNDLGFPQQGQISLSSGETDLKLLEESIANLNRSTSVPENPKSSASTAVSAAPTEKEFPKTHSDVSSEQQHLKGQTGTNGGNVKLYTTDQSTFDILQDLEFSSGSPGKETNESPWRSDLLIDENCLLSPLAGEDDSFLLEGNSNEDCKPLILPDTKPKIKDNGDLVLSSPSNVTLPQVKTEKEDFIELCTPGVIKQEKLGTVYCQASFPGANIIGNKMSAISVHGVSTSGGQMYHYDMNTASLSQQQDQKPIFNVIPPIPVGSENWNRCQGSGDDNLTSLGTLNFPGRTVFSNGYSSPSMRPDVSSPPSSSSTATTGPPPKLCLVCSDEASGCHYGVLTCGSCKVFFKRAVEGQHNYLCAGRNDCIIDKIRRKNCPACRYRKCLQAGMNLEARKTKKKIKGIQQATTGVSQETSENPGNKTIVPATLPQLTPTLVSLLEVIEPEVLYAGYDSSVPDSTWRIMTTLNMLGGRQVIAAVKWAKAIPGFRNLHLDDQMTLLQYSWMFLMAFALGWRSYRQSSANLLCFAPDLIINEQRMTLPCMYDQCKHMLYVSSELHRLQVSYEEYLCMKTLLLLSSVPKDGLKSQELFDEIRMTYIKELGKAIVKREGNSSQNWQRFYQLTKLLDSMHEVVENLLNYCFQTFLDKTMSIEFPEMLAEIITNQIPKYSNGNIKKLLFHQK
Source text: U.S. Tox21 Program National Center for Advancing Translational Sciences [NCATS] NIH Chemical Genomics Center [NCGC] U.S. Environmental Protection Agency [EPA] National Institutes of Environmental Health Sciences [NIEHS] National Toxicology Program [NTP] U.S. Food and Drug Administration [FDA] Tox21 Assay Overview: The Glucocorticoid receptor (GR) is one of the members of the nuclear receptor family of ligand-dependent transcription factors. GR plays a critical role in carbohydrate, protein and lipid metabolisms and programmed cell death. CellSensor GR-bla HeLa cell line (Invitrogen) contains a beta-lactamase reporter gene under the control of the glucocorticoid response element stably integrated into HeLa cells, a cervical cancer cell line that expresses glucocorticoid receptor. The activation of the reporter gene under culture conditions can be detected by fluorescence intensity. This cell line has been used to screen the Tox21 10K compound library and to identify the compounds that inhibit the GR signaling.
Tox21 Assay Protocol Summary: The GR-bla HeLa cells were dispensed at 1500 cells/5 ul/well in 1536-well black wall/clear bottom plates using a Multidrop Combi (ThermoFisher Scientific, Waltham, MA) dispenser. After the assay plates were incubated at a 37 C/5% CO2 incubator for 4 hours, 23 nL of compounds dissolved in DMSO, positive controls or DMSO only was transferred to the assay plate by a pintool station (Kalypsys, San Diego, CA), followed by addition of 1 uL of dexamethasone (5 nM, final concentration in the well). The plates were incubated at 37 C for 18 hours. After 1 uL of LiveBLAzerTM B/G FRET substrate was added using a Flying Reagent Dispenser (Aurora Discovery, San Diego, CA), the plates were incubated at room temperature for 2 hours, and fluorescence intensity was measured by an Envision plate reader (PerkinElmer, Shelton, CT).
Potency is read from the fitted curve at half-maximal effect.

SMILES | Potency
C(COCC1CO1)OCC1CO1 (stereo not given) | inactive
CNC(=O)O/N=C(/CSC)C(C)(C)C | inactive
O=C(NC(O)C(Cl)(Cl)Cl)NC(O)C(Cl)(Cl)Cl (stereo not given) | inactive
CCC(=O)OC1(c2ccccc2)CCN(C)CC1 | inactive
C=C(C)[C@H]1CN[C@H](C(=O)O)[C@H]1CC(=O)O | inactive
[O-][Br+2]([O-])O | inactive
Oc1ccc(Cc2ccc(O)cc2)cc1 | inactive
O=C1CC(=O)NC(=O)N1 | inactive
CN(C)C(=O)Oc1cc(OC(=O)N(C)C)cc(C(O)CNC(C)(C)C)c1 (stereo not given) | inactive
BrCCc1ccccc1 | inactive
CCN[C@@H](C)Cc1ccccc1 | inactive
Nc1c(Cl)c(F)nc(OCC(=O)O)c1Cl | inactive
CC(=O)OCC1=C(C(=O)O)N2C(=O)[C@@H](N)[C@H]2SC1 | inactive
C[C@H](CN1CCOCC1)C(C(=O)N1CCCC1)(c1ccccc1)c1ccccc1 | inactive
Cn1c(CCCC(=O)O)nc2cc(N(CCCl)CCCl)ccc21 | inactive
NCC1(CC(=O)O)CCCCC1 | inactive
Cc1ccc2cc(C)ccc2c1 | inactive
ClCC1CO1 (stereo not given) | inactive
COC(=O)c1ccc(CBr)cc1 | inactive
COc1ccccc1OC | inactive

SMILES | Potency
Cc1ccc2c(c1)C1CN(C)CCC1N2 (stereo not given) | inactive
CCN(CCO)CCO | inactive
CCOP(=S)(OCC)Oc1ccc(Cl)cc1Cl | inactive
COc1ccc(CN2CCNCC2)c(OC)c1OC | inactive
CCN(CCO)CCn1c(Cc2ccccc2)nc2c1c(=O)n(C)c(=O)n2C | inactive
NC(=O)OCCCc1ccccc1 | inactive
CCOC(=O)CC(SP(=S)(OC)OC)C(=O)OCC (stereo not given) | inactive
C/C(=N\NC(=O)Nc1cc(F)cc(F)c1)c1ncccc1C(=O)O | inactive
CC1=C2[C@H]3OC(=O)[C@@H](C)[C@@H]3CC[C@@]2(C)C=CC1=O | inactive
O=[N+]([O-])c1cccc(CCl)c1 | inactive
N#CN=C1SCCN1Cc1ccc(Cl)nc1 | inactive
C=CCCC#N | inactive
N#CN | inactive
O=c1[nH]oc2c1CCNC2 | inactive
Clc1ccc(C(Cl)(Cl)Cl)cn1 | inactive
CN(C)C1CCCCC1 | inactive
CC(O)CCl (stereo not given) | inactive
CCOP(=O)(CN(CCO)CCO)OCC | inactive
CC1N=C(N)OC1c1ccccc1 (stereo not given) | inactive
CC#Cc1cc(C)nc(Nc2ccccc2)n1 | 54.9 µM (active)
